GPR151 ag = human GPR151 activation. Q8TDV0. PathHunter beta-arrestin GPR151 cells, luminescence. activation, % at 11.2 µM. 650,000 tested, 1% active. AID 1508602; in the data active means activation above about 4.9%;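 further: 0% = median of compound wells and 100% = cells with positive control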
Target sequence (Q8TDV0 whole entry, looked up): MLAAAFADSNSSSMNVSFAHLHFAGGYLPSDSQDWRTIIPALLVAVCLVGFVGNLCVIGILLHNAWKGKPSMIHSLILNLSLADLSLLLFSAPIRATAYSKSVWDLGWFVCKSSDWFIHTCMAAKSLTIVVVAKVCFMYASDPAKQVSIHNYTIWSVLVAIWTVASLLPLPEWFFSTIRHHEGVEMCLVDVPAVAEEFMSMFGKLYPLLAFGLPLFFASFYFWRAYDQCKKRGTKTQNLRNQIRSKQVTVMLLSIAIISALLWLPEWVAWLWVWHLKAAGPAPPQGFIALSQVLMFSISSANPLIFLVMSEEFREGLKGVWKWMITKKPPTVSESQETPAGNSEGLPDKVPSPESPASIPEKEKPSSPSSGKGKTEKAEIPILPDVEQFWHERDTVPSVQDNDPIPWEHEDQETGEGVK
MITF inh = blocks human microphthalmia-associated transcription factor | AlphaScreen MITF homodimerization, bead proximity signal | inhibition, % at 2.6 µM | 650,000 tested, 0.91% active; in the data active means inhibition above about 50%;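 further: 0% = vehicle wells with protein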
TEAD-YAP inh = TEAD-YAP interaction inhibition; HEK-TIYL cells, TEAD-Gal4/YAP UAS-luciferase luminescence; inhibition, % at 9.12 µM; 640,000 tested, 1.4% active; in the data active means inhibition above about 32%;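 further: 0% = median of test compound wells and 100% = reference inhibitor wells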
FBW7 act = human FBW7 E3 ligase activation, primary screen. normalized activity (activation), % at 26.1 µM. AlphaScreen FBW7–phospho-cyclin E peptide binding, activator screen. AID 1259310. 650,000 tested, 0.13% active. Q969H0; in the data active means normalized activity above about 1.9%;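 further: purified mutant Fbw7 with reduced substrate affinity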
* hit, by the source's call; / = not tested or not shown; ! = not active in a repeat. The list is not random: actives were taken first. Their share in the collection is about 3.4%.

SMILES	GPR151 ag	MITF inh	TEAD-YAP inh	FBW7 act
CCCOC(=O)c1cccc(NC(=O)COc2ccccc2Br)c1	0	7	50*	0
COC(=O)c1cc(-c2ccc3c(c2)OCO3)no1	1	-9	-11	0
CC(C)n1cnc2c(NCCO)nc(-c3ccc(C(N)=O)cc3)nc21	0	16	5	0
Cc1ccc(CC(=O)N2CC(=O)Nc3ccccc32)c(C)c1	-1	-12	34*	0
C=CCn1c(Cl)c(C=O)s/c1=N\S(=O)(=O)c1cccs1	-2	6	60*	0
CN1CCN(CCOc2cccc([N+](=O)[O-])c2)CC1	0	3	8	0
COc1ccc(-c2nsc3c(N4CCC(C(N)=O)CC4)ncnc23)cc1	-1	2	39*	0
O=C(NC1CCCCCCC1)c1nnc(-c2ccccc2)o1	-1	0	18	0
Cc1ccc(OCC(=O)Nc2ccccn2)c(C)c1	-6	-1	96*	0
COc1ccc(/C=N/Nc2nc3ccccc3[nH]c2=O)cc1OC	-1	4	3	0
c1ccc(-c2ccn[nH]2)c(Nc2ccnc(Nc3ccc(N4CCOCC4)cc3)c2)c1	0	8	38*	-1
CCN1C(=O)N(CC)C2NC(=S)NNC21 (centres undefined)	2	7	82*	0
CCOc1ccc(OCC)c(NS(=O)(=O)c2c[nH]c(C(=O)OC)c2)c1	-1	-7	53*	0
CCCCCNC(=O)c1cccc(NC2=NC3CS(=O)(=O)CC3S2)c1 (centres undefined)	1	-1	3	0
CSCC[C@@H](C(=O)Nc1ccc(C)cc1)N1Cc2ccccc2C1=O	0	13	9	1
CCOC(=O)N1CCN(c2c(NCCN3CCCCCC3)c(=O)c2=O)CC1	2	-2	-9	0
Cc1cc(C)n(-c2ccc(N3CCN(C(=O)COc4ccccc4)CC3)nn2)n1	-1	17	3	1
CCCc1cc(N2CCN(Cc3ccc(C)cc3C)CC2)n2c(nc3ccccc32)c1C#N	0	2	-1	0
O=C(N/N=C/c1cc(Br)ccc1O)c1ccc(O)cc1O	0	22	72*	-1
COc1cccc(NS(=O)(=O)c2cc(C(=O)N3CCN(Cc4ccccc4)CC3)ccc2NCCc2ccc(OC)c(OC)c2)c1	0	3	52*	0
O=S(=O)(c1ccccc1)N1CCN(Cc2ccccc2)CC1	0	12	3	0
COc1cc(C=O)ccc1OCC(=O)Nc1ccccc1Br	-3	21	6	1
CN(C)CCCN(CCCN(C)C)Cc1cccc(Oc2ccccc2)c1	1	24	-4	0
O=C(NN1C(=O)C2C3C=CC(C3)C2C1=O)c1ccc(Cl)cc1Cl (centres undefined)	0	12	-2	0
CCOc1ccc(S(=O)(=O)Nc2cc([N+](=O)[O-])ccc2OC)cc1	2	10	51*	0
SMILES	GPR151 ag	MITF inh	TEAD-YAP inh	FBW7 act
CC(=O)Nc1ccc(S(=O)(=O)c2ccc([N+](=O)[O-])cc2)cc1	-2	-6	2	0
COC(=O)c1cc(S(=O)(=O)N2CCc3ccccc32)cn1C	3	15	0	0
NC(c1nc2ccc(-c3ccncc3)cc2[nH]1)c1ccc(F)cc1F (centres undefined)	1	34	-21	-1
CC1(C)c2ccccc2N(CC(=O)NCc2ccccc2)C12C=Cc1cc([N+](=O)[O-])ccc1O2 (centres undefined)	0	3	3	0
C/C(=N\NC(=O)c1cccc(Br)c1)c1c(O)cc(C)oc1=O	0	-12	-19	0
COc1cc(-c2nn3cc(-c4ccccc4)nc3s2)cc(OC)c1OC	0	5	-30	1
C=CCNc1cc(-c2ccccc2)nc(-c2ccccn2)n1	0	13	88*	-1
COc1ccc(Br)cc1/C=N/N=C(N)N	-2	3	42*	0
COc1ccc(-c2nc(NCc3cccnc3)c3ncn(C(C)C)c3n2)cc1	4	11	4	1
COc1ccc(-c2noc(N3CCCC(C(=O)Nc4ccccc4C#N)C3)n2)cc1 (centres undefined)	-3	-4	-7	0
COc1ccccc1NC(=O)C1CC12CCN(Cc1c(O)ccc3ccccc13)CC2 (centres undefined)	2	-8	-1	0
CN(C(=O)C1CCC1)c1nnc(-c2cccnc2)s1	0	24	-68	0
O=c1[nH]c(=O)n(-c2ccccc2F)c(O)c1/C=C1\C=CC=N1	0	13	57*	0
COc1ccccc1NC(=O)Cc1nn(C)c(=O)c2ccccc12	0	13	36*	0
COc1ccc(N2C(=O)/C(=C/C=C/c3ccco3)C(=O)NC2=S)c(OC)c1	2	76*	9	-1
CC(C)(C)NC(=O)C1CCN(c2nc3ccccc3s2)CC1	-2	7	-28	0
CC(C)c1ccc2nc3sc(C(=O)Nc4nccs4)c(N)c3cc2c1	1	-11	66*	0
CC(C)n1c(-c2cccs2)nc2c(NCCCN3CCCC3=O)ncnc21	1	35	3	0
CC(C)(C)OC(=O)NCCCC1=CC2=CC(=O)C(C)(OC(=O)CCc3ccccc3)C(=O)C2=CO1 (centres undefined)	2	-2	/	0
COc1ccc(-c2nsc3c(N4CCCC(C)C4)ncnc23)cc1 (centres undefined)	1	-5	86*	0
COc1cc(CN2CCN(CC3CC=CCC3)CC2)cc(OC)c1O (centres undefined)	2	4	-2	0
O=c1[nH]c2nonc2nc1Nc1ccccc1F	-2	6	73*	0
Cc1ccc(CN(CC(=O)O)S(=O)(=O)c2ccc(Cl)cc2)cc1	1	-11	-7	0
CCCOc1ccc(C2NC(=O)NC(C)=C2C(=O)OC2CCCC2)cc1 (centres undefined)	-1	-8	56*	0
COc1ccc(-c2cc(C(F)(F)F)c3nc(OC(C)C(C)=O)oc3n2)cc1OC (centres undefined)	2	-1	81*	0
SMILES	GPR151 ag	MITF inh	TEAD-YAP inh	FBW7 act
COc1ccc(NS(=O)(=O)c2ccc(Oc3ccccc3OC)cc2)cc1	0	7	33*	0
OC1CCN(c2ncn(-c3ccc(Nc4nccc(-c5cc(F)cc(N6CCOCC6)c5)n4)cc3)n2)CC1	1	0	91*	0
C=CCn1c(SCc2cccc(C)c2)nc2c1c(=O)[nH]c(=O)n2C	-1	-7	45*	0
O=C1c2cccc3cccc(c23)C(=O)N1CCNCCO	0	-11	64*	0
COc1cc(/C=C2/C(=O)NC(=O)N(Cc3ccco3)C2=O)ccc1OCC(=O)O	3	77*	7	0
CCOCCCNC(=O)C1CCCCN1S(=O)(=O)c1ccc(C(C)(C)C)cc1 (centres undefined)	0	-1	3	0
O=C(Nc1nc(CCC(=O)N2CCN(c3ccccc3F)CC2)cs1)NC1CCCCC1	3	5	5	0
CC(C)(C)c1ccc(-c2nc3cc(NC(=O)c4ccc(Br)o4)ccc3o2)cc1	0	-10	37*	0
